Source: PubChem BioAssay (National Center for Advancing Translational Sciences (NCATS))
Only a selection was taken, and hits are over-represented in it overall.
LmPK inh – LmPK (Leishmania mexicana) enzyme inhibition; Q27686; purified LmPK, Kinase-Glo ATP luminescence, 1 h; Potency, µM (titrated, usually from 57.5 µM), inactives show top-dose activity change, negative = inhibition, usual class: inhibitors; 290,000 compounds, 0.37% hits; further: potency means the concentration at half of the fitted maximal effect; on the % scale 0 is the no-effect control and ±100 the full control effect
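Pyruvate kinase activity monitored as ATP production (luciferase luminescence). Conditions: 0.1 nM enzyme, 0.5 mM PEP, 0.1 mM ADP, 1 h, RT; normalized against uninhibited and no-enzyme wells.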
Tb PYK inh – blocks Trypanosoma brucei pyruvate kinase; 410,000 compounds, 0.12% hits; Q57TT1; TbPYK enzyme, Kinase-Glo Plus ATP luminescence, 45 min; Potency, µM (doses to about 76.8 µM), for inactives: at the top dose activity, negative = inhibition, most hits filed as inhibitors; AID 624173; further: potency means the concentration at half of the fitted maximal effect; on the % scale 0 is the no-effect control and ±100 the full control effect; nearly all actives have a fitted effect of over 50% in size
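Enzyme and substrate buffer are dispensed first and compound is pin-transferred. ADP at 130 uM final then starts the reaction, which runs 45 min at room temperature. Detection reagent is added for 10 min before luminescence is imaged.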
CHX counter – counter-screen hit for Shiga toxin inhibitors, cycloheximide | cell reporter, cycloheximide protein synthesis inhibition counterscreen | max response, % | 300,000 compounds, 12% hits; in the data active means max response mostly above about 13%, no sharp cut-off; inactive means mostly below about 14%; further: read at 38.3 µM for the half of the compounds with a filed dose; 0% is about no effect
RE007 growth inh – less growth of the S. pombe RE007 Vpr strain | 360,000 compounds, 0.21% hits | S. pombe RE007 Vpr strain, BacTiter-Glo ATP luminescence, 24 h | Potency, µM (doses to about 92.2 µM), inactives show top-dose activity change, negative = less growth, actives largely listed as inhibitors | AID 651644; active means well fitted falling curve with a large enough effect; inconclusive means small, poorly fitted or top-dose-only effect; inactive means no such curve, though single readings can be large or run the other way; further: potency means the concentration at half of the fitted maximal effect; on the % scale 0 is the no-effect control and ±100 the full control effect; nearly all actives have a fitted effect of over 50% in size
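Fission yeast strain RE007, carrying one chromosomally integrated HIV-1 vpr copy, was seeded at OD 0.01 in PMG+AL medium with 23 nL pinned compound. After 24 h at 30 °C and 99% humidity, viability was read by BacTiter-Glo luminescence.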
Shiga inhibitor – inhibitors of Shiga toxin in Vero cells; Vero cells, Shiga toxin protein synthesis inhibition reporter; inhibition, % at 38.7 µM; 290,000 compounds, 9.2% hits; AID 2315; in the data active means inhibition mostly above about 28%, no sharp cut-off; inactive means mostly below about 43%; further: 0% is about no effect
FBPA Giardia inh – inhibitors of Giardia lamblia fructose-1,6-bisphosphate aldolase. purified Giardia FBPA. A8B2U2. 290,000 compounds, 0.71% hits. Potency, µM (top dose mostly 59.6 µM), without a hit: top-dose activity, negative = inhibition, most hits filed as inhibitors. AID 2451; further: potency means the concentration at half of the fitted maximal effect; on the % scale 0 is the no-effect control and ±100 the full control effect; nearly all actives have a fitted effect of over 55% in size
Target sequence (A8B2U2 whole entry, looked up): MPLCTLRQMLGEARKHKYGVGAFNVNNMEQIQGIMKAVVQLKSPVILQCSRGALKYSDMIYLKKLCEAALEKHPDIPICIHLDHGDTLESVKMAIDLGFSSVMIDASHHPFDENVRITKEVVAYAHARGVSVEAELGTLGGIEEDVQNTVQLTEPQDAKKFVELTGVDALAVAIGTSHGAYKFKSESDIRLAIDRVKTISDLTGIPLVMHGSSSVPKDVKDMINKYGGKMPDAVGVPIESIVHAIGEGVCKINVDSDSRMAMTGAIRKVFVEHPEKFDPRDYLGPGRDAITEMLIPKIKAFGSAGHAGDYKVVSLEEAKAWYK
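Giardia FBPA (40 nM reagent) was preincubated 10 min at RT with compound (up to 57.5 uM final), then substrate plus GAPDH/TPI/NAD/arsenate coupling system with diaphorase/resazurin was added; resorufin fluorescence (525/598 nm) was read after 20 min.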
* hit, by the source's call; ? = inconclusive; · = not tested or not shown; [ ] = another dose, or the depositor's remark. Unless noted, the call rests on the fitted dose curve; in most records, active means well fitted curve in the direction sought with a large enough effect; inconclusive means small, poorly fitted or top-dose-only effect, or another doubt; inactive means no such curve, though single readings can be large; an effect the other way counts as inactive or inconclusive.

SMILES	LmPK inh	Tb PYK inh	CHX counter	RE007 growth inh	Shiga inhibitor	FBPA Giardia inh
Cc1ccc(S(=O)(=O)CCc2nc3ccccc3s2)cc1C	-4%	-11%	13*	-6%	25	-7%
COc1cccc(Oc2ccc(C(F)(F)F)cc2NC(=O)CCc2nc3ccccc3c(=O)[nH]2)c1	1%	0%	43*	2%	55*	·
Nc1nc(N)c2cc([N+](=O)[O-])ccc2n1	·	-3%	·	9%	·	·
COc1ccc(NCC(=O)N/N=C2\CCc3ccccc32)cc1	2%	5%	29*	-18%	66*	-25%
COc1ccc(C)cc1NC(=O)Nc1cccc(C)c1	1%	7%	1	-12%	5	-13%
COc1ccccc1NC=C1C(=O)OC2(CCCCC2)OC1=O	1%	3%	31*	-10%	80	0%
CC(=O)N(/C=C1\SC(=S)N(c2ccccc2)C1=O)c1ccccc1	-2%	-9%	9	-10%	40	-6%
N#Cc1c(NC(=O)CCC(=O)O)sc2c1CCCC2	4%	-8%	-3	-6%	-13	7%
CC1=C(C(=O)OCC2CCCCC2)C(c2ccc(Cl)cc2)CC(=O)N1 (centres undefined)	·	4%	·	·	·	·
CN(C(=O)c1ccc2c(c1)N(Cc1cccc(Cl)c1)C(=O)c1ccccc1S2(=O)=O)C1CCCCC1	·	1%	·	·	·	·
COc1ccccc1NC(=O)c1oc2ccccc2c1NC(=O)c1cccc(OC)c1OC	·	-4%	·	·	·	·
Cc1ccc(NC(=O)C2COc3ccccc3O2)cc1 (centres undefined)	-7%	3%	35*	0%	105*	5%
CCN1CCN(c2ccc(NC(=O)c3ccco3)cc2Cl)CC1	0%	0%	27*	-22%	59*	11%
CN(c1ccccc1)S(=O)(=O)c1cccc(C(=O)Nc2ccc3c(c2)CCC3)c1	2%	-5%	21*	2%	82*	-5%
O=C(Cc1cccs1)Nc1ccc(-c2nnc(-c3ccccc3)o2)cc1	·	4%	·	4%	·	·
COc1cccc(C(=O)N2CCCC(c3nc(-c4cccs4)no3)C2)c1 (centres undefined)	-1%	-8%	20	-1%	36	5%
Nc1ccc(C(=O)N/N=C\c2ccc(OC(=O)c3ccccc3Cl)cc2)cc1	9%	2%	38*	-9%	21	-6%
Cc1ccc(C)c(NC(=S)NCC(c2ccccc2)N(C)C)c1 (centres undefined)	-4%	7%	-3	-22%	-4	8%
CC(C)c1ccc(NC(=S)N2CCCC2)cc1	-2%	1%	61*	0%	156*	-18%
O=C(Nc1ccccc1)Nc1ccc2ncoc2c1	-22%	2%	42*	14%	64*	-2%
O=C(Oc1ccc2ccccc2c1Cl)N1CCCCCC1	-10%	0%	66*	-28%	71*	8%
O=C(Nc1nc(-c2ccccn2)cs1)c1cc2ccccc2o1	-7%	-7%	42*	?	58*	?
COc1ccccc1OCc1cc(C(=O)N(C)CCC2CCCCO2)no1 (centres undefined)	-13%	-6%	59*	-5%	126*	·
O=C(O)Cn1c(SCc2ccccc2)nc2ccccc21	-3%	-12%	-1	30%	-12	2%
N=C1/C(=C/c2ccc(-c3cccc(C(=O)O)c3)o2)C(=O)N=C2SC(CC(=O)N3CCOCC3)=NN12	7%	-10%	25*	21%	11	-29%
SMILES	LmPK inh	Tb PYK inh	CHX counter	RE007 growth inh	Shiga inhibitor	FBPA Giardia inh
CCc1nnc(NC(=O)CSc2nc(C)cs2)s1	4%	5%	4	-10%	39	?
O=C(CN1C(=O)CCC1=O)Nc1nc(-c2ccc3ccccc3c2)cs1	1%	-3%	40*	5%	96*	-7%
COC(=O)c1ccc(NC(=O)CC2C(=O)N(c3cccc(OC)c3)C(=O)N2Cc2cccc(OC)c2)cc1 (centres undefined)	·	3%	·	·	·	·
COc1ccccc1C(=O)COC(=O)c1ccc(N(C)C)cc1	-14%	-1%	35*	3%	94*	-3%
Cc1c(C(=O)N2CCN(C3CCS(=O)(=O)C3)CC2)oc2ccc(Cl)cc12 (centres undefined)	·	-10%	·	3%	·	·
C=CCNC(=S)N/N=C/c1ccc(-c2cccc([N+](=O)[O-])c2)o1	7%	4%	16*	11%	41*	-9%
Cc1nn(C(C)C(=O)Nc2ccc3c(c2)OCO3)c(C)c1[N+](=O)[O-] (centres undefined)	-3%	-1%	4	13%	74	-9%
NC(=O)c1ccccc1NC(=O)/C=C/C(=O)O	-5%	1%	35*	8%	53*	4%
COc1ccc(N=CC=C2OC(C)(C)C(C)(C)O2)cc1OC	-1%	-10%	9	2%	24	?
COC(=O)c1cc(NC(=O)c2ccc(C)cc2)c(=O)oc1C	-11%	-10%	25*	-1%	43	6%
CCOc1ccc2c(c1)nc(SCC(=O)c1cccs1)n2C	-4%	-19%	50*	-26%	81*	-14%
COCCCNc1nc(NCc2ccccc2OC)c2cnn(C)c2n1	·	0%	·	·	·	·
CCCn1nnc(NC(=O)c2cc3ccccc3o2)n1	-2%	1%	43*	-15%	74*	-6%
CCOC(=O)Cc1csc(NC(=O)Nc2cccc(OC)c2)n1	0%	-2%	17*	5%	30	-4%
CCc1cc(C(=O)c2ccc(C)cc2)c(NC(=O)CCl)s1	1%	-2%	49*	22%	73*	-5%
O=C(COC(=O)c1ccncc1)Nc1ccccc1	-7%	-2%	21*	-6%	59	2%
COC(=O)c1ccc(COc2ccccc2/C=C/C(=O)c2ccc(OCC(=O)O)cc2)cc1	-2%	5%	1	4%	47	-22%
CC(=O)Nc1nc(-c2ccc([N+](=O)[O-])cc2)cs1	0%	0%	9	-3%	54	-3%
CC(=O)c1ccc(-c2nc3ccccc3n2C)o1	16µM*	-24%	36*	-15%	57*	-14%
N=C1S/C(=C\c2ccco2)C(=O)N1c1ccc2c(c1)OCO2	-1%	3%	33*	-22%	74*	-9%
CC1(C)Oc2ccc(NC(=O)C3COc4ccccc4O3)cc2O1 (centres undefined)	?	?	35*	-19%	72	-9%
O=S(=O)(Nc1ccccn1)c1ccc(-n2cccn2)cc1	-4%	4%	-4	18%	-14	-11%
COc1cccc(NC(=O)c2ccc3c(c2)OCCO3)c1	25µM*	-17%	15	?	23	-1%
CCOc1ccc(C2/C(=C(/O)c3ccc(S(=O)(=O)N4CCCCC4)cc3)C(=O)C(=O)N2CCCOC)cc1OC (centres undefined)	12%	2%	-2	-3%	-11	2%
